This passage reports outcome results from PubChem BioAssay (EPA / NIEHS).

The source made the active and inactive calls. Rule for the calls: active = hit-call score of the fitted dose curve at least 0.9, where 1 is the maximum; inactive = score below 0.9.

This test in a line: ATG_M_61_CIS: Attagene CIS-FACTORIAL HepG2 Assay for M61 Transcription Factor (Internal Marker) (AID 2282937). To be noted: HepG2 Attagene CIS-FACTORIAL M61 internal marker reporter; actives raise or lower the signal. The method, then:
ATG_CIS is a cell-based, multiplexed-readout assay that uses HepG2, a human liver cell line, with measurements taken at 24 hours after chemical dosing in a 24-well plate.ATG_M_61_CIS is one of 52 assay component(s) measured or calculated from the ATG_CIS assay. It is designed to make measurements of mRNA induction, a form of inducible reporter, as detected with fluorescence intensity signals by Reverse transcription polymerase chain reaction (RT-PCR) and Capillary electrophoresis technology.Data from the assay component ATG_M_61_CIS was analyzed into 1 assay endpoint. This assay endpoint, ATG_M_61_CIS, was analyzed with bidirectional fitting relative to DMSO as the negative control and baseline of activity. Using a type of inducible reporter, measures of mRNA for gain or loss-of-signal activity can be used to understand the background control at the transcription factor-level as they relate to the gene . Furthermore, this assay endpoint can be referred to as a secondary readout, because this assay has produced multiple assay endpoints where this one serves a background control function. To generalize the intended target to other relatable targets, this assay endpoint is annotated to the background measurement intended target family, where the subfamily is internal marker.
Human liver HepG2 cells are transiently transfected with multiple reporter transcription units (MRTUs) in 6-well plates using FuGene 6 reagent (Roche; 3 ml FuGene/1 mg DNA). The MRTU constructs are regulated by a cis-regulating element (promoter). […] A major difference between the CIS and TRANS system is that in CIS activities of endogenous TFs are measured, whereas the TRANS assay evaluates changes in activities of exogenous, chimeric NR-Gal4 proteins. […] At the end of 24 hour incubation, total RNA was isolated using TriZol reagent (Invitrogen). The isolated RNA is then reverse-transcribed using oligo(dT) primer and Mo-MLV reverse transcriptase (Invitrogen) with DNAse I (Ambion) treatment for 30 min. The one-tenth of the produced cDNA was amplified by PCR using Taq DNA polymerase (Invitrogen) and two reporter sequence-specific primers. The PCR products were fluorescently labeled by primer extension with 6-arboxyfluorescein (6-FAM) 5'-labeled reporter sequence-specific primer (2 min at 95 C, 20 s at 68 C and 10 min at 72 C) and these products were digested with 5U of HpaI (New England Biolabs) for 2h at 37 C. The fragments were purified using Qiaquick PCR columns (Qiagen), analyzed on an ABI 3130xL genetic analyzer (Applied Biosystems) with peak positions identified by using a set of X-rhodamine (ROX)-labeled MapMarker1000 molecular weight standards (BioVentures). The raw capillary electrophoresis data was processed using Attagraph software (Attagene).
On to `COc1cccc(OC)c1C(=O)O`, for which the result was inactive. Consider `O=C(OCc1ccccc1)c1ccccc1`, for which the outcome was inactive. For `Oc1ccc(Oc2ccccc2)cc1`, the molecule was called inactive. Under `C=CN1CCCCCC1=O` stands “inactive”. Under `CCCCCCCCCCCCCC` stands “inactive”. Turning to `CCC(C)C1N=C(C)C(C)S1` (stereo not given), the molecule was called inactive. Under `OCCOCCOCCOCCOCCO` stands “inactive”; under `CCCc1c(OCCCCc2nn[nH]n2)ccc(C(C)=O)c1O`, “inactive”. In the case of `CC1=NN(c2cc(Cl)c(S(=O)(=O)O)cc2Cl)C(=O)C1N=Nc1ccc(S(=O)(=O)O)cc1` (stereo not given) it was “inactive”; in that of `COc1ccc2ccccc2c1`, “inactive”.

Take `CN(C)N=Nc1ccccc1`: the outcome was inactive. Under `CC[N+](CC)(CC(=O)Nc1c(C)cccc1C)Cc1ccccc1` stands “inactive”.

Consider `N#CCN(CC#N)CCN(CC#N)CC#N`, for which the result was inactive. With `CC(=O)CCc1ccccc1`, the call was inactive. `NC(=O)c1ccc(N)cc1`: the call was inactive. Regarding `CC(=O)Nc1c(I)c(NC(C)=O)c(I)c(C(=O)O)c1I`, the molecule was called inactive. In the case of `CC/C=C\CCCCCO` it was “inactive”. Under `O=C(O)c1nc(Cl)c(Cl)c(Cl)c1Cl` stands “inactive”; under `CCCCCC[C@@H](O)C/C=C\CCCCCCCC(=O)O`, “inactive”; under `CC(O)(P(=O)(O)O)P(=O)(O)O`, “inactive”. For `Clc1ccccn1`, the result was inactive. Under `C1=CCC=C1` stands “inactive”. Under `CCCCCCC1CCCC(=O)O1` (stereo not given) stands “inactive”. Under `CC1=C(CC(=O)O)c2cc(F)ccc2/C1=C\c1ccc(S(C)=O)cc1` (stereo not given) stands “inactive”; under `CCCC[N+]1(C)CCCC1`, “inactive”; under `O=C(O)c1cc(Cl)cc(Cl)c1O`, “inactive”. On to `CCC(=O)OCc1ccc(OC)cc1`, for which the result was inactive. Under `c1ccc2c(c1)Oc1ccccc1S2` stands “inactive”.

`CNC(=C[N+](=O)[O-])NCCSCc1csc(CN(C)C)n1`: the outcome was inactive. In the case of `CC1(C)S[C@@H]2[C@H](NC(=O)[C@H](N)c3ccccc3)C(=O)N2[C@H]1C(=O)O` it was “inactive”; in that of `C/C=C(\C)C(=O)OCC/C=C\CC`, “inactive”.

Consider `CCCCCCC(O)CCCCCCCCCCC(=O)OC` (stereo not given), for which the call was inactive.

Consider `COC(=O)[C@]1(C)CCC[C@@]2(C)[C@H]1CC=C1C=C(C(C)C)CC[C@@H]12`, for which the call was inactive.

On to `Cc1ccnc(N)c1`, for which the result was inactive.

As for `Oc1ccc(Cl)cc1C1CCCC1`, the call was inactive. Under `C[C@H]1C[C@H]2[C@@H]3CCC4=CC(=O)C=C[C@]4(C)[C@@]3(F)[C@@H](O)C[C@]2(C)[C@@]1(O)C(=O)CO` stands “inactive”; under `CCOC(=O)c1ccccc1`, “inactive”. In the case of `CCCCCC1CCCC(=O)O1` (stereo not given) it was “inactive”; in that of `CN(C)c1ccc(C(c2ccccc2)c2ccc(N(C)C)cc2)cc1`, “inactive”. On to `COCCCN`, for which the call was inactive.
